From PubChem BioAssay
Active and inactive are the calls of the source. Rule as the data show it, unless noted: active = inhibition above about 30%; inactive = the rest.

Experiment: 384-well plate pilot, post-Golgi transport modulator project, inhibition of yeast transport mutant growth (AID 636; in the data active = inhibition above about 31%)
Details: absorbance 615 nm, about 18 h, hits give high values

inhibition, inactive:
CC(CCc1ccccc1)NC(=O)C1CCCN(c2nnc(-n3cccc3)s2)C1 (stereo not drawn) -0.38%, O=C(c1cc(C2CC2)on1)N1CCN(C(c2ccccc2)c2ccccc2)CC1 0.9%, O=C(C1COc2ccccc2O1)N1CCCC1 (stereo not drawn) -1.41%, CCCCOC(=O)Nc1nc2ccc(OC)cc2s1 -6.08%, CCn1cc(C(=O)NCC2CCCO2)c(=O)c2cc(S(=O)(=O)N(C)C3CCCCC3)ccc21 (stereo not drawn) -1.41%, CCCNC(=O)CS(=O)(=O)Cc1nc(-c2cccc(OC)c2)oc1C -0.53%, CC(=O)C1=C(N2CCCCC2)CCC1=O -5.81%, CCOC(=O)C1CCN(Cc2ccc(F)c(Br)c2)CC1 -1.17%, Cc1ccc(N(C(=O)c2ccncc2)C2C=CS(=O)(=O)C2)cc1 (stereo not drawn) 0.51%, COc1ccc(CCNC(=O)C2(C)CCC(=O)N2Cc2ccc3c(c2)OCO3)cc1OC (stereo not drawn) -2.69%, COc1ccc(C2c3c(oc4ccccc4c3=O)C(=O)N2c2ccc(C)cn2)cc1OC (stereo not drawn) -0.9%, CCn1cc(C(=O)NCCCOC)c(=O)c2cc(S(=O)(=O)N(C)C)ccc21 -1.73%, Cc1cc(C)nc(/N=C2\NC(=O)CC(C(=O)O)N2c2ccc(Cl)cc2)n1 (stereo not drawn) -6.53%, O=C(O)c1ccccc1S(=O)(=O)NCC(O)COc1ccc(Br)cc1 (stereo not drawn) -2.47%, COC(=O)Cn1c(=NC(=O)CSCC(=O)Nc2cc(C)on2)sc2ccccc21 -5.07%, COc1ccc(S(=O)(=O)N(CC(=O)N2CCN(c3ccccc3OC)CC2)c2ccccc2)cc1 -6.35%, CCOc1ccccc1NC(=O)CC1Nc2cc(C)c(C)cc2NC1=O (stereo not drawn) -1.67%, COc1ccc(N2Cc3ccccc3C2)cc1Cl -4.27%, CCOC(=O)C(CC)n1nc(C)n2c(cc3sccc32)c1=O (stereo not drawn) -5.87%, CCOC(=O)C(CC)(CCC(=O)O)c1csc(N)n1 (stereo not drawn) -8.4%, CCOc1ccc(NC(=O)CN2C(=O)C3CCCN3C2=O)cc1 (stereo not drawn) -2.53%, CCOC(=O)N1CCN(C(=O)COc2ccc(S(=O)(=O)NC(C)C)cc2)CC1 -5.07%, O=C(NC1CCCc2ccccc21)c1ccc(CNc2c(N3CCOCC3)c(=O)c2=O)cc1 (stereo not drawn) 1.79%, CNC(=O)c1ccsc1NC(=O)c1ccccc1 -4.8%, N#Cc1cc2c(nc1SCC(=O)N1CCCCC1)CCCC2 3.51%, COc1ccc(N2CCN(c3oc(COc4ccccc4Cl)nc3C#N)CC2)cc1 -6.23%, COc1ccccc1S(=O)(=O)Cc1ccc(C(=O)N2CCN(c3ccc(C)cc3)C(C)C2)o1 (stereo not drawn) -1.07%, CCOC(=O)N1CCC(c2cc(=O)n3[nH]c(C)c(-c4ccc(F)cc4)c3n2)CC1 0.38%, O=C1CCCC2=C1C(c1cccc(Br)c1)n1nc(-c3ccco3)nc1N2 (stereo not drawn) -1.73%, CCc1ccccc1NC(=O)c1cnc2n(c1=O)CCS2 -1.33%, CC(CCc1ccco1)NC(=O)Cn1ncc2c1-c1ccccc1OC2 (stereo not drawn) -2.4%, COc1cccc(NC(=O)C2CCCN(S(=O)(=O)c3cccc4cccnc34)C2)c1 (stereo not drawn) -5.73%, COc1ccc(C(=O)Nc2nncs2)c(OC)c1 -3.46%, CNC(=O)c1ccccc1NC(=O)c1c(O)c2c([nH]c1=O)CCCC2 -1.71%, Cc1occc1C(=O)N1CCN(Cc2ccccc2)CC1 0.26%, CN(C)CCCN1C(=O)CSC1c1ccccc1 (stereo not drawn) -4.67%, CCc1ccc(N(CC(=O)NC2CCCC2)S(=O)(=O)c2c(C)noc2C)cc1 -4.4%, CSc1cccc(NC(=O)C2CCN(S(=O)(=O)c3ccc(F)cc3)CC2)c1 -7.57%, O=C(CSc1nnc(Cn2c(=O)sc3ccccc32)n1-c1ccccc1)Nc1nccs1 -5.73%

Experiment: growth suppression of yeast trafficking mutant, preliminary HTS, modulators of trafficking downstream of Golgi apparatus project, 1536-format plate, OD 615 nm (AID 637)
Details: yeast transport mutant growth, absorbance 615 nm, 18 h; hits give high values

inhibition, inactive:
CC(CCc1ccccc1)NC(=O)C1CCCN(c2nnc(-n3cccc3)s2)C1 (stereo not drawn) -3.17%, O=C(c1cc(C2CC2)on1)N1CCN(C(c2ccccc2)c2ccccc2)CC1 -0.83%, O=C(C1COc2ccccc2O1)N1CCCC1 (stereo not drawn) -10.2%, CCCCOC(=O)Nc1nc2ccc(OC)cc2s1 -6.17%, CCn1cc(C(=O)NCC2CCCO2)c(=O)c2cc(S(=O)(=O)N(C)C3CCCCC3)ccc21 (stereo not drawn) 1.5%, CCCNC(=O)CS(=O)(=O)Cc1nc(-c2cccc(OC)c2)oc1C 8.2%, CC(=O)C1=C(N2CCCCC2)CCC1=O 5.33%, CCOC(=O)C1CCN(Cc2ccc(F)c(Br)c2)CC1 9.5%, Cc1ccc(N(C(=O)c2ccncc2)C2C=CS(=O)(=O)C2)cc1 (stereo not drawn) 7.33%, COc1ccc(CCNC(=O)C2(C)CCC(=O)N2Cc2ccc3c(c2)OCO3)cc1OC (stereo not drawn) -5.17%, COc1ccc(C2c3c(oc4ccccc4c3=O)C(=O)N2c2ccc(C)cn2)cc1OC (stereo not drawn) -7.5%, CCn1cc(C(=O)NCCCOC)c(=O)c2cc(S(=O)(=O)N(C)C)ccc21 -5.33%, Cc1cc(C)nc(/N=C2\NC(=O)CC(C(=O)O)N2c2ccc(Cl)cc2)n1 (stereo not drawn) 5.17%, O=C(O)c1ccccc1S(=O)(=O)NCC(O)COc1ccc(Br)cc1 (stereo not drawn) -1.17%, COC(=O)Cn1c(=NC(=O)CSCC(=O)Nc2cc(C)on2)sc2ccccc21 -3.5%, COc1ccc(S(=O)(=O)N(CC(=O)N2CCN(c3ccccc3OC)CC2)c2ccccc2)cc1 -2.3%, CCOc1ccccc1NC(=O)CC1Nc2cc(C)c(C)cc2NC1=O (stereo not drawn) -5.5%, COc1ccc(N2Cc3ccccc3C2)cc1Cl -9.17%, CCOC(=O)C(CC)n1nc(C)n2c(cc3sccc32)c1=O (stereo not drawn) 1%, CCOC(=O)C(CC)(CCC(=O)O)c1csc(N)n1 (stereo not drawn) -2.74%, CCOc1ccc(NC(=O)CN2C(=O)C3CCCN3C2=O)cc1 (stereo not drawn) 3.67%, CCOC(=O)N1CCN(C(=O)COc2ccc(S(=O)(=O)NC(C)C)cc2)CC1 2.33%, O=C(NC1CCCc2ccccc21)c1ccc(CNc2c(N3CCOCC3)c(=O)c2=O)cc1 (stereo not drawn) 2.67%, CNC(=O)c1ccsc1NC(=O)c1ccccc1 -3.5%, N#Cc1cc2c(nc1SCC(=O)N1CCCCC1)CCCC2 -6.67%, COc1ccc(N2CCN(c3oc(COc4ccccc4Cl)nc3C#N)CC2)cc1 -4.75%, COc1ccccc1S(=O)(=O)Cc1ccc(C(=O)N2CCN(c3ccc(C)cc3)C(C)C2)o1 (stereo not drawn) 1.64%, CCOC(=O)N1CCC(c2cc(=O)n3[nH]c(C)c(-c4ccc(F)cc4)c3n2)CC1 -0.33%, O=C1CCCC2=C1C(c1cccc(Br)c1)n1nc(-c3ccco3)nc1N2 (stereo not drawn) -2.95%, CCc1ccccc1NC(=O)c1cnc2n(c1=O)CCS2 -4.26%, CC(CCc1ccco1)NC(=O)Cn1ncc2c1-c1ccccc1OC2 (stereo not drawn) -0.66%, COc1cccc(NC(=O)C2CCCN(S(=O)(=O)c3cccc4cccnc34)C2)c1 (stereo not drawn) -5.5%, COc1ccc(C(=O)Nc2nncs2)c(OC)c1 3.33%, CNC(=O)c1ccccc1NC(=O)c1c(O)c2c([nH]c1=O)CCCC2 0.48%, Cc1occc1C(=O)N1CCN(Cc2ccccc2)CC1 -5.5%, CN(C)CCCN1C(=O)CSC1c1ccccc1 (stereo not drawn) -1.83%, CCc1ccc(N(CC(=O)NC2CCCC2)S(=O)(=O)c2c(C)noc2C)cc1 -0.83%, CSc1cccc(NC(=O)C2CCN(S(=O)(=O)c3ccc(F)cc3)CC2)c1 -6.23%, O=C(CSc1nnc(Cn2c(=O)sc3ccccc32)n1-c1ccccc1)Nc1nccs1 -4.43%
